Assay results published in PubChem BioAssay AID1645882 (National Center for Advancing Translational Sciences (NCATS), 2021).
“And” between values parts separate entries of the source, which are not always exact repeats. Equal entries are not always repeated. The whole screen tested about 16,000 compounds, of which about 120 (0.75%) were called active. Inconclusive results (about 4%) are left out. Calls follow the shape of the dose curve; as a rule, active = well fitted inhibition curve with a large enough effect; inconclusive = small, poorly fitted or top-dose-only effect; inactive = no such curve, though single readings can be large or run the other way. The full list was thinned out, with actives kept by preference. Where a structure was tested more than once in an assay, its records may differ in their call. *1 amine or outer side, *2 acyl side, *3 side chain or, on linkers, in order; H or OH if unused. Where a SMILES comes first, the peptide text is derived from it. Bridges are numbered along the chain shown (N, C = ends). [ ]: non-standard residue; d: D form. The star is where a group is joined. X6 = NC1=N[C@@H](O)C[C@H]([C@H](N[*:1])C(=O)[*:2])N1; ΔAla(3-NHCONH2) = NC(=O)NC=C(N)C(=O)O; β3hOrn = NCCC[C@H](N)CC(=O)*; Dap = NC[C@H](N)C(=O)O

Target: Rap guanine nucleotide exchange factor 3 (Homo sapiens) (UniProt O95398)
Assay: Validation qHTS for antagonist of cAMP-regulated guanine nucleotide exchange factor 3 (EPAC1); also: nearly all actives have a fitted effect of over 75% in size
Conditions: EPAC1 Rap1B-BODIPY-GDP exchange, fluorescence; series mostly up to 150 µM; activity change, negative = inhibition: at the top concentration
In short: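 EPAC1 (100 nM) mixed with 250 nM RAP1B-BODIPY-GDP and 50 uM GDP; compounds in concentration series, 5 min at room temperature. Fluorescence (ex 480/em 540 nm) read every 5 min for 30 min; normalized to ATA control and DMSO.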
Potency is read from the fitted curve at half-maximal effect.

Rap guanine nucleotide exchange factor 3 (Homo sapiens), sequence (O95398 whole entry, looked up): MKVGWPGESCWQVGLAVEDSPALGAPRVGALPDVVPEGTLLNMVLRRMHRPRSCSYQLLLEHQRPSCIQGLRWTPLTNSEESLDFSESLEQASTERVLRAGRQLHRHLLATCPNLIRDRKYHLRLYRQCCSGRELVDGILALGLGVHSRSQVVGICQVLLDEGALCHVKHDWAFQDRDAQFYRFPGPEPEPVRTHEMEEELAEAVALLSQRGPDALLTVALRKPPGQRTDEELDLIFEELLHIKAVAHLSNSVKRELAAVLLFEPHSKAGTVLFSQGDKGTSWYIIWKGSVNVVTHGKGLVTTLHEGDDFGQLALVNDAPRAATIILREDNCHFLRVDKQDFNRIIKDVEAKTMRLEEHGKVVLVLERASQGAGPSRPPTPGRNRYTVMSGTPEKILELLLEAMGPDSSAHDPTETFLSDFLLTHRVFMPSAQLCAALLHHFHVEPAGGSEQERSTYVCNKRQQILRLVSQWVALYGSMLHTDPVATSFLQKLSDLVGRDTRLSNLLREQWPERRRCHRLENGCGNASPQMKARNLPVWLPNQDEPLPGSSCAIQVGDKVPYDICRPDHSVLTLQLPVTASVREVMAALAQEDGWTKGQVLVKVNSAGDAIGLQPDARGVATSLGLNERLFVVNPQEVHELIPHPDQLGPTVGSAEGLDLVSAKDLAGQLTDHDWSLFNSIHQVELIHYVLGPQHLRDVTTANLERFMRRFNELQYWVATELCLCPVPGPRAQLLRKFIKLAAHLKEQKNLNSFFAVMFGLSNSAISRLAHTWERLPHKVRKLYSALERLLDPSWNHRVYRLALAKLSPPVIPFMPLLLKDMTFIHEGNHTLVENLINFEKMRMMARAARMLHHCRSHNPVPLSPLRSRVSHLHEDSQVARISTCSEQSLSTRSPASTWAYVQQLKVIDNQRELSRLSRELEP

SMILES	activity change, negative = inhibition	Potency
c1ccc2c(N3CCCCCC3)nc(CN3CCCCC3c3nccs3)nc2c1 (stereo not given)	11.8% (inactive)	
CC1CN(CC(=O)NCCc2ccncc2)Cc2ccccc2O1 (stereo not given)	13.3% (inactive)	
COc1ccc2c(c1OC)C(=O)O[C@H]2C1c2c(cc3c(c2OC)OCO3)CCN1C (stereo not given in full)		inactive
CCOC(=O)[C@@H](C)N(C(=O)OC(C)(C)C)S(=O)(=O)N(Cc1ccccc1)[C@@H](C(=O)OC)C(C)C	-6.25% (inactive)	
COc1cc(CN2CCOc3ccc(CN4CCC(O)(c5cccnc5)CC4)cc3C2)cc(OC)c1	23% (inactive)	
Cc1noc(C)c1-c1cc(N(C)C)ncn1	17.9% (inactive)	
CCOC(=O)/C=C/c1ccc2c(c1)S(=O)(=O)N(C1CCCC1)[C@H]2CC(=O)OCC	-27.3% (inactive)	
Cc1c(C)c2c(c(C)c1O)CCC(C)(COc1ccc(CC3SC(=O)NC3=O)cc1)O2 (stereo not given)		100 µM (active)
CC#CCC(C)[C@H](O)/C=C/[C@@H]1[C@H]2c3cccc(CCCC(=O)O)c3O[C@H]2C[C@H]1O (stereo not given in full)	7.01% (inactive)	
COC(=O)C[C@H]1c2ccccc2S(=O)(=O)N1Cc1ccc(OC)cc1	8.68% (inactive)	
Oc1cc(O)c2c(c1)O[C@H](c1ccc(O)c(O)c1)[C@H](O)C2		79.4 µM (active)
O=c1c(-c2ccc(Cl)cc2)nc2cnc(N3CCNCC3)nc2n1CCc1ccccc1	-11.2% (inactive)	
CCN(CC)CCOC[C@H]1O[C@@H](O)[C@H](OCCN(CC)CC)[C@@H](O)[C@@H]1O	17.7% (inactive)	
Nc1nc2c(nc(Sc3ccc(Cl)cc3)n2C2OC(CO)C(O)C2O)c(=O)[nH]1 (stereo not given)	19.8% (inactive)	
O=C(OC[C@H]1O[C@@H](OC(=O)c2cc(O)c(O)c(OC(=O)c3cc(O)c(O)c(O)c3)c2)[C@H](OC(=O)c2cc(O)c(O)c(OC(=O)c3cc(O)c(O)c(O)c3)c2)[C@@H](OC(=O)c2cc(O)c(O)c(OC(=O)c3cc(O)c(O)c(O)c3)c2)[C@@H]1OC(=O)c1cc(O)c(O)c(OC(=O)c2cc(O)c(O)c(O)c2)c1)c1cc(O)c(O)c(OC(=O)c2cc(O)c(O)c(O)c2)c1		11.2 µM (active)
c1cncc(CNc2nc(-c3ccc4c(c3)OCO4)nc3ccccc23)c1	-1.58% (inactive)	
COc1ccc(C(=O)CC(=O)c2ccc(C(C)(C)C)cc2)cc1		79.4 µM (active)
COc1cc(/C=C/C(=O)c2cccs2)cc(OC)c1OC	-2.5% (inactive)	
CCOC(=O)Cc1cccc(-c2cc(CCCCCCc3ccc(O[C@H]4O[C@H](COC(C)=O)[C@@H](OC(C)=O)[C@H](OC(C)=O)[C@@H]4OC(C)=O)c(-c4cccc(CC(=O)OCC)c4)c3)ccc2O[C@H]2O[C@H](COC(C)=O)[C@@H](OC(C)=O)[C@H](OC(C)=O)[C@@H]2OC(C)=O)c1	16.7% (inactive)	
Oc1c(Cl)cc(Cl)c(Cl)c1Cc1c(O)c(Cl)cc(Cl)c1Cl		56.2 µM (active) and inactive
Nc1nc2c(nc(Br)n2[C@@H]2O[C@H]3COP(=O)(O)O[C@H]3[C@@H]2O)c(=O)[nH]1	-21.7% (inactive)	
C[C@]12C[C@H](O)CC(CO)(CO)C1[C@H](O)C[C@@]13CC4[C@@H](CC12)[C@@]4(C)C3 (stereo not given in full)	22.1% (inactive)	
CCCCCCCCCCCCC[N+](C)(C)Cc1ccccc1	0.354% (inactive)	
CCCCCCCCCCCCCC[N+](C)(C)C		inactive
COc1ccc(-c2nc3cc(C)ccc3cc2CN(C(=O)c2ccc(C)s2)C2CC2)cc1OC	4.33% (inactive)	
O=C1c2c(O)cccc2[C@@H]([C@@H]2O[C@H](CO)[C@@H](O)[C@H](O)[C@H]2O)c2cc(CO)cc(O)c21	4% (inactive)	
CC(C)=CCCC1(C)C=Cc2c(O)c3c(c(CC=C(C)C)c2O1)OC12C(=CCCC1C(C)(C)O[C@@]2(C/C=C(\C)C(=O)O)C(=O)O)C3=O (stereo not given in full)		89.1 µM (active)

SMILES	activity change, negative = inhibition	Potency
Cn1cccc1C(=O)N1CCC[C@@]2(CCN(c3ncccn3)C2)C1	15.2% (inactive)	
Cc1cc(-c2ccc(N=Nc3ccc4c(S(=O)(=O)O)cc(S(=O)(=O)O)c(N)c4c3O)c(C)c2)ccc1N=Nc1ccc2c(S(=O)(=O)O)cc(S(=O)(=O)O)c(N)c2c1O		20 µM (active) and 50.1 µM (active) and 31.6 µM (active)
CS(=O)(=O)Nc1cccc(-c2nccc(NCc3cccs3)n2)c1	-14.7% (inactive)	
Cc1cccc(/C=C/c2cccs2)n1	12.7% (inactive)	
CCOc1ccc(S(=O)(=O)O)c2cccnc12	11.2% (inactive)	
O.O.O.O.O.O.O.O=S(=O)([O-])[O-].[Co+2]		100 µM (active)
CCCCCCCCCCCC[n+]1ccc(C)c2ccccc21	-26.9% (inactive)	
C=C1[C@@H](O)[C@H](CC(C)C)N(Cc2ccccc2Br)S1(=O)=O		89.1 µM (active)
CC(C)c1ccc2c(c1)c(SC(C)(C)C)c(CC(C)(C)C(=O)O)n2Cc1ccc(Cl)cc1		28.2 µM (active)
CC(C)(Sc1ccc(CCN(CCCCC2CCCCC2)C(=O)NC2CCCCC2)cc1)C(=O)O		44.7 µM (active)
COc1ccc(C(=O)N2CCC3(CC2)CN(c2ccccc2)C3)cc1	-2.38% (inactive)	
CC(C)c1c(C(=O)NCC(C)(C)N2CCOCC2)cnn1-c1nccc(-c2ccccc2F)n1	5.19% (inactive)	
CO[C@H]1C=CO[C@@]2(C)Oc3c(C)c(O)c4c(O)c(c(/C=N/N5CCN(C)CC5)c(O)c4c3C2=O)NC(=O)/C(C)=C\C=C[C@H](C)[C@H](O)[C@@H](C)[C@@H](O)[C@@H](C)[C@H](OC(C)=O)[C@@H]1C		89.1 µM (active)
C[N+](C)(CCCCCC[N+](C)(C)CCCN1C(=O)c2ccccc2C1=O)CCCN1C(=O)c2ccccc2C1=O		inactive
NCCC[C@H](N)CC(=O)N[C@H]1CNC(=O)[C@H]([C@H]2C[C@H](O)N=C(N)N2)NC(=O)C(=CNC(N)=O)NC(=O)[C@H](CO)NC(=O)[C@H](CO)NC1=O (β3hOrn-[Dap]SS[ΔAla(3-NHCONH2)][X6]; lactam 1-C)	23.2% [at 39.6 µM] (inactive)	
COc1ccc(C(=O)NCC2Cc3cc(C)cc(-c4cc(C(C)=O)ccc4F)c3O2)c(OC)c1OC (stereo not given)	11.9% (inactive)	
Cc1c(C(=O)N(C)Cc2cccc3ncccc23)cnn1-c1nccc(-c2ccccc2F)n1	7.94% (inactive)	
CC(=O)N[C@@H](Cc1c[nH]c2ccccc12)C(=O)O		inactive
C[C@@H]1NC(=O)OC1c1ccco1 (stereo not given in full)	10.5% (inactive)	
COC(=O)/C(C)=C/CC12OC(C)(C)C3CC(C=C4C(=O)c5cc6c(c(CCC(C)(C)Cl)c5OC431)OC1(C)CCC(=C(C)C)C6C1)C2=O (stereo not given)	5.06% (inactive)	
CN(C)c1ccc(/C=C2/C(=O)Nc3ccccc32)cc1		inactive
COc1ccccc1CCNc1ncnc2sc(C(=O)N3CCCCC3)c(C)c12	4.53% (inactive)	
COc1c2ccccc2nc2occc12	7.29% (inactive)	
Cc1cnc(-n2ncc(C(=O)NCC3COCCO3)c2C2CC2)nc1-c1cccs1 (stereo not given)	9.72% (inactive)	
CCCCCCC[n+]1ccc(C)c2ccccc21	11.7% (inactive)	
N#C/C(=C\c1ccc(O)c(O)c1)C(=O)OCCc1cccs1		39.8 µM (active)
CCCOC(=O)c1cc(O)c(O)c(O)c1	-15.6% (inactive)	

SMILES	activity change, negative = inhibition	Potency
O=C(O)c1cc(N=Nc2ccc(O)c(C(=O)O)c2)ccc1O	5.06% (inactive)	
CC1O[C@@H](O[C@@H]2C(O)C[C@H](O[C@@H]3C(O)C[C@@H](OC4CC[C@@]5(C)C6CC(O)[C@@]7(C)C(C8=CC(=O)OC8)CC[C@@]7(O)C6CC[C@@H]5C4)OC3C)OC2C)CC(O)[C@H]1O (stereo not given in full)	14.6% (inactive)	
CCCCCCCCN1[C@@H](CC(=O)O)c2cc(C(F)(F)F)ccc2S1(=O)=O	9.17% (inactive)	
COc1ccc(C(C)=O)cc1	18.3% (inactive)	
COc1cccc(-c2oc3ccccc3c(=O)c2O)c1	2.87% (inactive)	
O=C(/C=C\c1ccc(O)c(O)c1)O[C@@H](Cc1ccc(O)c(O)c1)C(=O)O	11% (inactive)	
CN1CCN(CCCN2c3ccccc3Sc3ccc(Cl)cc32)CC1		inactive and 112 µM (active)
Nc1ncnc2c1nc(Br)n2C1OC(CO)C(O)C1O (stereo not given)	8.26% (inactive)	
CCCCCCCCCCCC[N+](C)(C)Cc1ccccc1	0.907% (inactive)	
C#CCN(Cc1nc(N2CCOCC2)c2ccc(Cl)cc2n1)Cc1ccco1		inactive
O=c1c(-c2ccc(O)cc2)coc2cc(O)cc(O)c12		inactive
CC1(COc2ccc(CC3SC(=O)NC3=O)cc2)CCCCC1 (stereo not given)	12.3% [at 15.3 µM] (inactive)	35.5 µM (active)
CN(C)C(=O)c1ccc(-c2ccc3ncnc(NC4CC4)c3c2)cc1	-5.36% (inactive)	
C[C@@H](NC(=O)/C(C#N)=C/c1ccc(O)c(O)c1)c1ccccc1	35.9% [at 75.8 µM] (inactive)	
COc1cccc(-c2nc(N3CCNCC3)c3ccccc3n2)c1	17.1% (inactive)	
O=C(c1csnn1)N1CCC[C@@]2(CCN(c3ncccn3)C2)C1	16.4% (inactive)	
O=c1c(-c2ccccc2)coc2cc(O)cc(O)c12		79.4 µM (active)
O=C(Oc1cc(OC(=O)c2ccccc2)c2c(c1)OC(c1ccc(OC(=O)c3ccccc3)c(OC(=O)c3ccccc3)c1)[C@@H](OC(=O)c1ccccc1)C2)c1ccccc1 (stereo not given in full)	5.96% (inactive)	
COc1ccc2[nH]cc(CCO)c2c1	4.85% (inactive)	
COc1cc(OC)c(OC)cc1CN1CCC(n2cc(C(=O)N3CCCCC3)nn2)CC1	4.84% (inactive)	
CC1COC2=C1C(=O)C(=O)c1c2ccc2c1CCCC2(C)C (stereo not given)	-18.5% (inactive)	
O=C(Nc1ccc(Cl)cc1)Nc1ccc(Cl)c(Cl)c1	-10.1% (inactive)	
Nc1ccc(O)c(C(=O)O)c1	0.11% (inactive)	
Cc1ccc(C(=O)Nc2cccc(-c3nc(CNC(=O)c4ccc(F)cc4Cl)c(C)o3)c2)s1	-17.1% (inactive)	
Cc1ccc(C(=O)NCCc2nnc3n2CCN(Cc2cc(C)cc(C)c2)CC3)cc1	-5.23% (inactive)	
